In PubChem BioAssay (NCATS):
Records with an inconclusive call do not appear. A call without a number means that no potency is given here. Active and inactive are the calls of the source. Calls follow the shape of the dose curve; as a rule, active = well fitted cell-killing curve with a large enough effect; inconclusive = small, poorly fitted or top-dose-only effect; inactive = flat fitted curve, though single readings scatter.

Test: Cell Viability - LYMP2-014 (AID 983);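 also: cells exposed to compound for 24 h at 37 °C; nearly all actives have a fitted effect of over 50% in size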
Settings: LYMP2-014 lymphoblastoid cells, viability qHTS; series mostly up to 92.2 µM
From the text: NIH Chemical Genomics Center [NCGC]
NIH Molecular Libraries Screening Centers Network [MLSCN]
National Institutes of Environmental Health Sciences [NIEHS]
National Toxicology Program [NTP]
We have developed a 1536-well cell-based assay for quantitative high throughput screening (qHTS) against a number of cell lines to determine in vitro cytotoxicity of small molecules. This particular assay uses a human lymphoblastoid cell line (LYMP2-014) purchased from Coriell Institute for Medical Research.
NCGC Assay Protocol Summary:
The CellTiter-Glo luminescent cell viability assay (Promega) is a homogeneous method to measure the number of viable cells in culture. The end point readout of this assay is based on quantitation of intracellular ATP, an indicator of metabolic activity, using the luciferase reaction. Luciferase catalyzes the oxidation of beetle Luciferin to oxyluciferin and light in the presence of ATP. The luminescent signal is proportional to amount of ATP present.
Using the CellTiter-Glo luminescent cell viability assay, the amount of cellular ATP was measured in the lymphoblastoid cell line with complete culture medium following compound treatment for 24 hours. The assay was performed in opaque white Kalypsys 1536-well plates. In the screen, tetraoctylammonium bromide was used as positive control. Library compounds were measured for their ability to cause acute toxicity in the cell line, as reflected by a decrease in intracellular ATP levels, in a concentration-dependent manner. […] AC50 values were determined from concentration-response data modeled with the standard Hill equation.
qHTS protocol for CellTiter Glo lymphoblastoid cellular assay
[Step] [Parameter] [Value] [Description]
1. Reagent; 5 uL; 2500 lymphoblastoid cells/well
2. Time; 5 hr; 37 C incubation
4. Controls; 23 nL; Tetraoctylammonium bromide 6.4pM to 92 uM
5. Time; 24 hr; 37 C incubation
6. Reagent; 5 uL; CellTiter Glo reagent
7. Time; 30 min; Room Temperature
8. Detection; Luminescence; Viewlux plate reader
Keywords: cell viability, cytotoxicity, lymphoblastoid cell line, luminescence, NTPHTS, NTPHTS_NCGC, NIEHS, DSSTox, MLSMR, MLSCN, NIH Roadmap, qHTS, NCGC
Potency is read from the fitted curve at half-maximal effect.

Row | Compound | Potency
1 | CC(CCC(=O)O)(c1ccc(O)cc1)c1ccc(O)cc1 | inactive
2 | C1CCCNCC1 | inactive
3 | COc1ccc([N+](=O)[O-])cc1N | inactive
4 | O=C(O)c1ccc([N+](=O)[O-])cc1 | inactive
5 | S=C(NC1CCCCC1)NC1CCCCC1 | inactive
6 | CCc1ccc(C(c2ccc(CC)cc2)C(Cl)Cl)cc1 | inactive
7 | N=C1C=CC(=C(c2ccc(N)cc2)c2ccc(N)cc2)C=C1 | 7.94 µM (active)
8 | CC(=O)OCc1ccc2c(c1)OCO2 | inactive
9 | CN(C)c1ccc(Cc2ccc(N(C)C)cc2)cc1 | inactive
10 | OCC(CO)(CBr)CBr | inactive
11 | CC(C)OCC1CO1 (stereo not given) | inactive
12 | CCN(CC)c1ccc2c(C)cc(=O)oc2c1 | inactive
13 | CC/C=C/C/C=C/C/C=C/CCCCCCCC(=O)OCC | 50.1 µM (active)
14 | CCCCCCCCOc1ccc(C(=O)O)cc1 | inactive
15 | c1ccc(SCCSc2ccccc2)cc1 | inactive
16 | c1cc2c3c(c1)ccc1cccc(c13)C2 | inactive
17 | CCNC(=S)NCC | inactive
18 | Cc1c(N)cccc1Cl | inactive
19 | Oc1cc(Cl)cc(Cl)c1Cl | inactive
20 | CC(=O)Nc1cccc(C)c1 | inactive

Row | Compound | Potency
21 | O=C(OCc1ccccc1)c1ccccc1O | inactive
22 | CC(C)S | inactive
23 | Nc1ccc(N=Nc2ccccc2)c(N)c1 | inactive
24 | Nc1ccc(-c2ccc(N)c(O)c2)cc1O | inactive
25 | c1ccc(Nc2cccc3ccccc23)cc1 | inactive
26 | COc1ccc(C(=O)Nc2ccccc2)cc1[N+](=O)[O-] | inactive
27 | c1ccc(COCc2ccccc2)cc1 | inactive
28 | Brc1cc(Oc2cc(Br)c(Br)c(Br)c2Br)c(Br)c(Br)c1Br | inactive
29 | CCCCOC(=O)COc1ccc(Cl)cc1Cl | inactive
30 | O=[N+]([O-])c1ccccc1Nc1ccccc1 | inactive
31 | CCCC(=O)OC(=O)CCC | inactive
32 | Oc1ccc2c(c1)OCO2 | inactive
33 | Brc1cc(Br)c(Oc2cc(Br)c(Br)cc2Br)cc1Br | inactive
34 | CC(=O)OC1CC(C)OC(C)O1 (stereo not given) | inactive
35 | Nc1ccccc1O | inactive
36 | O=c1[nH]ncc2ccccc12 | inactive
37 | Nc1cc(C(=O)O)c(O)c(S(=O)(=O)O)c1 | inactive
38 | COc1cc(-c2ccc(N=C=O)c(OC)c2)ccc1N=C=O | inactive
39 | CCC(Cl)CC(Cl)C(Cl)C(Cl)C(Cl)C(C)Cl (stereo not given) | inactive
40 | Cc1ccc(S(N)(=O)=O)cc1 | inactive
